Screening data (PubChem BioAssay)
VACV Venus inh: inhibitors of vaccinia virus (Venus reporter); AID 720580; Potency, µM (series often up to 36.5 µM), usual class: inhibitors; 0.46% of 330,000 active; Vaccinia virus Venus reporter expression, fluorescence; calls by dose curve; tested in A549 cells; also: nearly all actives have a fitted effect of over 30% in size
FMDV inh: blocks foot and mouth disease virus; 1.2% of 410,000 active; Potency, µM (doses to about 57.9 µM), actives largely listed as inhibitors; FMDV antiviral cell-based qHTS; calls by dose curve; tested in HEK293T cells; also: read-out not given here; nearly all actives have a fitted effect of over 45% in size
VACV mCherry inh: inhibitors of vaccinia virus infection (mCherry reporter signal); 0.63% of 310,000 active; Vaccinia virus mCherry reporter infection, fluorescence; Potency, µM (highest dose often 36.5 µM), usual class: inhibitors; calls by dose curve; tested in A549 cells; also: nearly all actives have a fitted effect of over 35% in size
Sm TGR block: inhibitors of Schistosoma mansoni thioredoxin glutathione reductase; Potency, µM (top dose mostly 114 µM), hits mostly inhibitors; purified TGR, DTNB reduction, TNB absorbance 405 nm; AID 485364; 3% of 360,000 active; active = well fitted inhibition curve with a large enough effect; inconclusive = small, poorly fitted or top-dose-only effect; inactive = no such curve, though single readings can be large or run the other way; also: nearly all actives have a fitted effect of over 60% in size
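First, TGR (20 nM dispensed) and NADPH were mixed with compound. Second, a 15 min room-temperature incubation followed. Third, further NADPH and then DTNB were added to start the reaction. Finally, TNB absorbance was monitored kinetically.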
MARV entry inh: inhibitors of Marburg virus binding or cell entry; AID 540276; 1.8% of 300,000 active; Potency, µM (titrated, usually from 37.8 µM), hits mostly inhibitors; Marburg virus pseudotyped entry inhibition, cell reporter; calls by dose curve; tested in HEK293 cells
Lassa entry inh: inhibitors of Lassa virus binding or cell entry; Lassa virus pseudotype entry inhibition, cell reporter; Potency, µM (titrated, usually from 37.9 µM), most hits filed as inhibitors; 1.2% of 300,000 active; AID 540256; calls by dose curve; tested in HEK293 cells; also: nearly all actives have a fitted effect of over 50% in size
Hits are given with their value; – = inactive; ? = inconclusive; · = not tested or not shown; [ ] = dose if it differs, or a comment. Hits are enriched below; roughly 5.4% of the tested compounds scored in any of these assays.

SMILES	VACV Venus inh	FMDV inh	VACV mCherry inh	Sm TGR block	MARV entry inh	Lassa entry inh
CCc1nnc(NS(=O)(=O)c2ccc(NC(=S)NC(=O)c3ccc(OC)cc3)cc2)s1	–	–	–	39.8µM	–	–
CCCN(C(=O)c1cc2c(=O)oc3ccccc3c2s1)c1ccccc1C	–	39.8µM	–	–	–	–
COc1ccc(NC(=O)C[C@H]2C(=O)N(C3CCCCC3)C[C@@H]2c2ccc(OC)cc2)cc1	–	–	–	·	·	·
C#CCOCCOCCOCCNc1nc(N2CCN(C(=O)CCCCCCCCCCNC(=O)Cn3cc(CCCCCN)nn3)CC2)nc(N2CCN(C(=O)CCCCCCCCCCNC(=O)Cn3cc(C[C@@H](C)O)nn3)CC2)n1	?	–	–	–	·	·
O=C(N/N=C/c1cc(Br)ccc1OC(=O)c1ccc(Br)cc1)c1ccncc1	?	–	4.47µM	–	1µM	5.62µM
CSc1cccc(NC(=O)N2CCN(S(=O)(=O)c3ccc4c(ccn4C)c3)CC2)c1	–	–	–	–	·	–
NC(=O)COC(=O)c1cc(-c2ccco2)nc2ccccc12	–	–	–	3.16µM	–	–
Cc1ccc(C(C[N+](=O)[O-])c2c(N)n(C)c(=O)n(C)c2=O)cc1 (stereo not drawn)	·	–	·	–	·	·
CCCCOC(=O)CSC1=C(C#N)[C@H](c2ccc3c(c2)OCO3)CC(=O)N1	·	·	·	·	–	·
Cc1c(Cl)cccc1NS(=O)(=O)c1ccc2[nH]cc(C(=O)NC3CCCC3)c(=O)c2c1	–	–	–	–	?	–
O=C(OC1CNC(C#Cc2cc3ncnc(Nc4ccc(OCc5cccc(F)c5)c(Cl)c4)c3s2)C1)N1CCOCC1 (stereo not drawn)	·	·	·	·	·	2.81µM
CCCCCCN1C[C@@H](n2cc(COC(=O)c3ccccc3)nn2)[C@H](O)C[C@H]1c1ccccc1	·	·	·	·	·	–
N#CC1=C2SCN(C3CCCCC3)CN2C(=O)CC1c1ccc(Cl)cc1 (stereo not drawn)	–	–	–	7.9µM	–	–
CC1(C)CC(=O)C2=C(C1)O[C@@]1(CCCCN3C(=O)c4ccccc4C3=O)Cc3ccccc3[C@H]2O1	·	·	·	·	–	·
CCC(C)NC(=O)CCSc1nc(-c2ccc(OC)cc2)cc(C(F)(F)F)n1 (stereo not drawn)	–	–	–	–	–	–
CN1CCc2c(OCC(=O)N3N=C(c4cccs4)CC3c3ccc(F)cc3)cccc2C1=O (stereo not drawn)	–	?	–	?	?	–
CCN(CC)C(=O)[C@H]1CC(CC(=O)NC/C=C(\C)CCC=C(C)C)C(=O)N2CCc3c([nH]c4ccc(OC)cc34)[C@]12C (stereo partly drawn)	?	–	12.6µM	·	–	·
Cc1cc([N+](=O)[O-])nn1CC(=O)c1ccccc1	·	–	·	–	·	·
Cc1ccc2nc(NC(=O)c3ccco3)sc2c1	?	–	·	–	4.5µM	1µM
COc1cccc(-n2nnc(-c3nc(-c4ccccc4F)no3)c2C)c1	–[7.34 µM]	–	–[7.34 µM]	–	·	–
CCN1c2ccccc2NC2N=C(OC)C(c3ccccc3)C21 (stereo not drawn)	?	–	?	–	23µM	–
C=CCNC(=O)[C@H]1C=C(OC)C(=O)C[C@H]2c3ccccc3C[C@]12C	·	·	·	·	–	·
CC1CCN(c2nc3c(S(=O)(=O)c4ccc(Cl)cc4)nnn3c3ccsc23)CC1	–	–	–	–	·	–
O=C(Nc1ncc(Cc2ccc(SC(F)F)cc2)s1)c1ccc(OC(F)F)cc1	?	?	–	–	5.6µM	?
CCCS(=O)(=O)c1cnc(C2COc3ccccc3O2)nc1N (stereo not drawn)	–	35.5µM	–	–	·	·
COc1ccc(CN2C(=O)NC(=O)/C(=C\c3cc(OC)c(OC)c(OC)c3)C2=O)cc1	–	–	–	12.6µM	–	–
O=C1/C(=C/c2ccncc2)CCC/C1=C\c1ccncc1	11µM	14µM	10µM	11µM	·	·
Cc1cccc(OCCCCn2c(C3CC(=O)N(c4ccccc4Cl)C3)nc3ccccc32)c1 (stereo not drawn)	–	?	–	–	?	?
COc1cc(OC)cc(-c2c(C#Cc3ccsc3)c3cc(-c4ccc5cc[nH]c5c4)ccc3n2C)c1	–	–	?	25.1µM	·	·
